Measurements as given in PubChem BioAssay AID2253 (Southern Research Specialized Biocontainment Screening …, 2010).
Hit rate of the full screen: of about 2,200 compounds, about 1,300 (59%) were called active. The set was probably picked from earlier hits. A selection follows. Potency and affinity values are given separately. A number with no mark means an inactive call. The rule behind the calls is not given here.

assay: human monocytic cell viability reduction – S. typhimurium screen hits, cytotoxicity control for Salmonella PhoP regulon inhibitors, dose response (AID 2253); settings: THP-1 viability, CellTiter-Glo luminescence, 72 h; series mostly up to 50 µM; viability: at the top concentration

SMILES | viability
CCN(CC)CCN(Cc1cc2cc3c(cc2[nH]c1=O)OCCO3)C(=O)NC1CCCCC1 | 89.8%
COc1ccccc1NC(=S)NC(=O)C(C)(C)C | 102%
Nc1ccc2c(c1)C(=O)N(CC1CCCO1)C2=O (centres undefined) | 96.7%
Nc1ccc2oc3ccccc3c2c1 | 108%
CCOC(=O)c1cn(CC)c2cc(N3CCOCC3)c(F)cc2c1=O | 87.9% [at 25 µM]
CCCc1cc(N2CCN(c3ccccn3)CC2)n2nc(C)c(-c3ccccc3)c2n1 | 100%
CCCN(CCC)CCCNS(=O)(=O)c1ccc2c(c1)oc(=O)n2C | 87.8%
COC(=O)Cn1c(C)nc2ccccc21 | 101%
O=C(O)CCc1nn2c3ccccc3n(CC(=O)c3ccccc3)c2nc1=O | 94.2%
CSc1nsc(SCC(=O)Nc2ccc(C(C)=O)cc2)n1 | 92%
CCCc1nc2c(o1)CC(CC(C)SCC)CC2=O (centres undefined) | 99%
Cc1cc(Oc2ccc(-c3nnc(-c4ccccc4)o3)cc2[N+](=O)[O-])ccc1Cl | 97%
C=CCOc1ccc(Br)cc1/C=N/O | 89.5%
CCOC(=O)CCCNC(=O)COC(=O)CCC(=O)c1ccc(F)cc1 | 96%
COc1ccccc1N1CCN(C/C(O)=C(\C#N)c2nc(-c3ccccc3)cs2)CC1 | 113%
Cc1cc(C)nc(NC(=O)Cc2cccs2)n1 | 104%
Cc1oc(CC(C)C)c(CN2CCCC2)c1C(=O)O | 87.2%
O=C(O)C1(P(=O)(c2ccccc2)c2ccccc2)CCC1 | 93.6%
O=C(O)CCc1nnc2n(Cc3ccc(F)cc3)c(=O)c3ccccc3n12 | 94.4%
CC1Cc2ccccc2N1C(=O)COC(=O)c1ccc(S(=O)(=O)N(C)C)cc1 (centres undefined) | 95.1%
CCSc1nc(C2CC2)cc(-c2cccs2)c1C#N | 99.5%
O=c1cc(O)nc(SCc2ccccc2Cl)[nH]1 | 92.7%
Cc1ccc(-n2nc(-c3ccc(N)cc3)cc2N)cc1 | 100%

SMILES | viability
O=C(O)CCS(=O)(=O)c1ccc(-c2ccccc2)cc1 | 97.2%
Cc1c(Cl)cccc1NC(=O)CSCC(N)=O | 97.7%
O=C(NC(NC(=S)Nc1ccc(Cl)cc1)C(Cl)(Cl)Cl)c1ccco1 (centres undefined) | 95.5%
CCC(C)NC(=O)c1cn(CC)c2cc(N3CCN(C)CC3)c(F)cc2c1=O (centres undefined) | 83.6%
NC(=O)C1(NC(=O)[C@@H]2CC3(CC(c4cccc(NC(=O)[C@@H]5CCC(=O)N5)c4)=NO3)CN2C(=O)Cc2ccc(Cl)cc2)CC1 (some centres undefined) | 91.9%
COCCNC(=O)c1ccc(C(=O)NCCOC)s1 | 114%
O=C(CCC(=O)c1cccs1)OCC(=O)N1CCN(S(=O)(=O)c2ccccc2)CC1 | 94%
COc1cc(S(=O)(=O)N2CCCCC2)ccc1NC=O | 110%
CCOC(=O)N1CCN(C(=O)c2ccc(NC(=O)c3ccc(C)cc3)cc2)CC1 | 86.7%
Cc1nnc(SC(C)C(=O)Nc2ccc(S(=O)(=O)N3CCCCCC3)cc2)s1 (centres undefined) | 83.6%
CCn1cc(C(=O)OCC(=O)Nc2ccc(S(=O)(=O)N3CCCC3)cc2)c(=O)c2ccc(C)nc21 | 97.5%
O=C(OCC(=O)c1ccc(S(=O)(=O)N2CCCC2)cc1)C1=COCCO1 | 103%
Cc1cc(C)c2c(=O)[nH]c(SCC(=O)Nc3ccc(N(C)C)cc3)nc2n1 | 94.1%
Cc1cccc(C(=O)O/N=C2\CCSc3ccc(C)cc32)c1 | 82%
CC1(C)CC(=O)C(C=Nc2ccc(Cl)cn2)=C(O)C1 | 116%
CN1CCN(c2cc3c(cc2F)c(=O)c(C(=O)O)cn3CCF)CC1 | 86.3%
Cc1cc(C(=O)NCc2ccco2)no1 | 96.3%
CC(C)(C)NS(=O)(=O)c1ccc(CCC(=O)N2CCOCC2)cc1 | 92.2%
CCOC(=O)C1=C(c2ccccc2)N=C2SCC(=O)N2C1c1ccc(O)c(OC)c1 (centres undefined) | 89.6%
COc1ccc(-c2nnc(SCC(=O)NCc3ccco3)o2)cc1 | 86.9%
COc1ccc(-c2csc(NC(=O)C3CCCO3)n2)cc1 (centres undefined) | 81.1%
CCN(C(C)=O)c1nc(CSc2nnc(NC(C)C)s2)cs1 | 87.3%
COc1ccc(/C=N/NC(=O)c2ccc3c(c2)OCCO3)cc1[N+](=O)[O-] | 96.5%

SMILES | viability
O=C(CN1CCCCCC1)Nc1cccc(Br)c1 | 84%
O=C(CN1CCCCC1)Nc1cccc(Br)c1 | 95%
O=C(c1cccc(S(=O)(=O)N2CCOCC2)c1)N1CCCC1 | 98.5%
CCOC(=O)C1=CSC2=NS(=O)(=O)CCN12 | 98.7%
CC(=O)N1CCC(N(CCN2CCOCC2)C(=S)Nc2cccc(C)c2C)CC1 | 86.5%
O=c1cc(CSc2nc(NCc3ccccc3)c3ccccc3n2)nc2ccc(Cl)cn12 | 83.5%
CNc1ncc(Cc2ccccc2)s1 | 98.4%
Cc1nc(N2CCN(Cc3ccccc3)CC2)nc2c1C(=O)CC(C)C2 (centres undefined) | 82.4%
CCOC(=O)Nc1ccc(C)cc1C | 91.4%
CCOC(=O)c1ccc(NC(=O)Nc2cc(C)on2)cc1 | 99.5%
CCOC(=O)C1CCCN(C(=O)c2sc3nc(C)nc(N4CCOCC4)c3c2C)C1 (centres undefined) | 86.6%
CCCCNC(=O)Oc1cccc(N2CCCC2=O)c1 | 101%
CCCOc1ccc(C(=O)CCC(=O)OCC(=O)N2CC(=O)Nc3ccccc32)cc1 | 96.4%
O=S1(=O)C=CC(Nc2ccccc2)C1 (centres undefined) | 85.5%
CC(C)N(Cc1nc(-c2ccccc2)no1)C(=O)CN(C)S(=O)(=O)c1ccccc1 | 82.1% [at 25 µM]
C[C@H]1COc2c(N3CCN(C)CC3)c(F)cc3c(=O)c(C(=O)O)cn1c23 | 99.5%
Cc1nc(-c2ccccc2)cc(=O)[nH]1 | 96.8%
Cc1ccc(Oc2nnc(-c3ccccc3)c3ccccc23)cc1 | 101%
COC(=O)c1cc(C#N)c(Oc2cccc(C)c2C)nc1C | 88.2%
COc1ccc(NC(=O)ON=C2c3ccccc3-c3ccccc32)cc1 | 89%
Cc1ccc(C(=O)Nc2ccccc2C(N)=O)o1 | 86.6%
NC(=O)c1ccccc1N=Cc1ccccn1 | 91.5%
Cc1scc(C(=O)O)c1-c1c(C(=O)O)csc1C | 96.9%

SMILES | viability
COc1cc(OC)c(C(=O)Nc2ccc(S(=O)(=O)Nc3ncccn3)cc2)cc1OC | 98.1%
CN(CC(=O)NCc1cccc(F)c1)C(=O)c1ccco1 | 84.9%
COC(=O)c1ccc(Sc2ccccc2NS(=O)(=O)c2ccc(C)cc2)nc1 | 91.1%
N/C(=N\c1nc2ccccc2o1)NC(=O)c1ccccc1F | 94.7%
CCCOc1ccc(/C=N/O)cc1 | 94.1%
O=C1CN(C(=O)COC(=O)CCC(=O)c2ccc3c(c2)OCCO3)c2ccccc2N1 | 87.7%
CC(=O)NC12CC3CC(C1)CC(C(=O)OCC(=O)c1ccc4c(c1)OCCO4)(C3)C2 | 82.9%
Cn1c(NCc2cccs2)nc2ccccc21 | 86.8%
O=C(CSC1CCCCC1)Nc1ccccc1Br | 100%
CN1CCN(S(=O)(=O)c2ccc(N)cc2)CC1 | 101%
COc1cc(C=O)ccc1OCCCOc1ccccc1[N+](=O)[O-] | 84.3%
O=C(CNC(=O)c1ccco1)OCC(=O)c1ccc2c(c1)CCCC2 | 103%
CC(C)(C)C1CCC2(CC1)Nc1cccc3cccc(c13)N2 | 112%
Cc1ccc(C(=O)NCC(=O)OCC(=O)N2CCCc3ccccc32)cc1 | 112%
CCCc1cc(=O)oc2cc(OCC(=O)N3CCc4ccccc43)ccc12 | 96.1%
CCn1c(SCc2ccc(F)cc2)nc2ccccc2c1=O | 86.5%
COc1cccc(-n2c(N)c(C(=O)Nc3c(C)n(C)n(-c4ccccc4)c3=O)c3nc4ccccc4nc32)c1 | 87.9%
COc1cc(Cc2cc(N)nc(N)n2)cc(OC)c1OC | 82.9%
Cn1c(N)c(C(=O)COC(=O)C2CCCCC2)c(=O)n(C)c1=O | 92.8%
CCC(OC(=O)C(NC(=O)c1ccccc1)c1ccccc1)C(=O)Nc1cc(C)on1 (centres undefined) | 81.7%
O=C(N/N=C/c1coc2ccc(Cl)cc2c1=O)c1cc(O)cc(O)c1 | 88.3%
O=C(NCCc1ccc(Cl)cc1)/C(=C/c1cccnc1)NC(=O)c1ccccc1 | 82.7%
Cc1occc1C(=O)n1cnc2ccccc21 | 83.7%

SMILES | viability
O=c1[nH]c2ccccc2n1C1=CCCC1 | 101%
Cc1ccc2c(c1)cc(CN(Cc1ccc3c(c1)OCO3)C(=O)c1cnccn1)c1nnnn12 | 84.1%
COC(=O)c1sccc1N/N=C(\C)c1ccc(F)c(Cl)c1 | 105%
CCOc1ccc(CSC(CC(=O)O)C(=O)O)cc1 (centres undefined) | 95.8%
CC(=O)N1C(=O)C2(C(C#N)=C(N)Oc3c2c(C)nn3-c2ccccc2)c2ccccc21 (centres undefined) | 85.7%
O=C(NCc1ccc2c(c1)OCO2)c1ccc(-n2cnnn2)cc1 | 84.5%
Cc1cc(C)cc(NC(=O)CSc2nc3c(c(=O)[nH]2)CN(Cc2ccc(F)cc2)CC3)c1 | 81.4% [at 25 µM]
Cn1cc(C(CC(=O)O)C(=O)O)c2ccccc21 (centres undefined) | 86%
c1ccc(OCCCN2CCCC2)cc1 | 96.7%
CCOc1ccccc1OCC(=O)Nc1ccc(S(=O)(=O)Nc2nc(C)cc(C)n2)cc1 | 89.7% [at 25 µM]
COCCNC(=O)c1ccccc1NS(=O)(=O)c1ccc(Br)s1 | 87.3%
Cc1[nH]n(-c2ccccc2)c(=O)c1-c1ccc(Cl)cc1 | 89.1%
Cc1nn(-c2ccccc2)c(C)c1C(=O)OC/C(O)=C(\C#N)c1nc2ccccc2[nH]1 | 97.8%
C/C(=C\C(=O)OCCCCCCCCC(=O)O)C[C@@H]1OC[C@H](C[C@@H]2O[C@H]2[C@@H](C)[C@H](C)O)[C@@H](O)[C@H]1O | 96.3%
O=C1C2C3c4ccccc4C(c4ccccc43)C2C(=O)N1c1cccc2cccnc12 (centres undefined) | 81%
Brc1ccc2cccnc2c1 | 88.6%
CCc1cc2c(NCCC(=O)O)nc(C)nc2s1 | 93%
c1ccc(Oc2cc(-c3ccccc3)ncn2)cc1 | 82.3%
Fc1ccc(-c2n[nH]c(=S)n2/N=C/c2c[nH]c3ccccc23)cc1 | 89.4%
CCOc1ccc(S(=O)(=O)Nc2ccc(C(=O)N/N=C/c3c(C)nn(-c4ccccc4)c3N3CCCC3)cc2)cc1 | 80.5%
Cc1cc(=O)[nH]c(N/N=C/c2c[nH]c3ccccc23)n1 | 86.4%
COc1ccc(-c2cc(C(=O)O)[nH]n2)cc1OC | 99.8%
